# Results taken from ChEMBL document CHEMBL1157539, “Thousands of chemical starting points for antimalarial lead identification” (Nature, 2010).
# Experiments:
# Format in all cases: functional
# [1] = system: Plasmodium falciparum; experiment: GSK_TCMDC: Inhibition of Plasmodium falciparum 3D7 in whole red blood cells, using parasite LDH activity as an index of growth. Test compounds present at 2uM
# [2] = system: Plasmodium falciparum; experiment: GSK_TCMDC: Inhibition of Plasmodium falciparum Dd2 in whole red blood cells, using parasite LDH activity as an index of growth. Test compounds present at 2uM
# [3] = system: HepG2; experiment: GSK_TCMDC: Percent inhibition of human HepG2 cell line. Test compounds present at 10uM.
smiles,measurement,setting,value
NCCC(=O)Nc1ccc(-c2cnc3[nH]cc(-c4ccc(C(=O)O)cc4)c3c2)cn1.O=C(O)C(F)(F)F,Inhibition,[1],99%
same,Inhibition,[2],67%
same,Inhibition,[3],0%
COc1cc(NC(=O)c2sc(-c3ccc(Cl)cc3)cc2NC(=O)c2cccc(N(C)C)c2)ccc1OCCN1CCCC1,Inhibition,[1],99%
same,Inhibition,[2],67%
same,Inhibition,[3],49%
CCN(CC(C)O)C(=O)c1ccc(-c2cccc(-c3nc4cccc(C)c4[nH]3)c2)cc1 (stereo not given),Inhibition,[1],100%
same,Inhibition,[2],32%
same,Inhibition,[3],28%
C#CC(C)(CO)N1CCCC1 (stereo not given),Inhibition,[1],95%
same,Inhibition,[2],1%
same,Inhibition,[3],10%
COc1cc(C)nc2ccc(NC(=O)c3cc([N+](=O)[O-])cc([N+](=O)[O-])c3)cc12.Cl,Inhibition,[1],100%
same,Inhibition,[2],94%
same,Inhibition,[3],0%
CCOC(=O)c1ccc(N2CCN(c3cc(C)ccc3C)CC2)c(NC(=O)Nc2ccc(Cl)c(Cl)c2)c1,Inhibition,[1],100%
same,Inhibition,[2],42%
same,Inhibition,[3],7%
CC(C)COc1ccc(Cl)cc1Cc1ccc(-c2nc3cc(CCN4CCCC4)ccc3[nH]2)o1.Cl,Inhibition,[1],100%
same,Inhibition,[2],94%
same,Inhibition,[3],34%
CCCCCCn1c(Sc2ccc(C#N)c([N+](=O)[O-])c2)nnc1-c1ccc(OC)cc1,Inhibition,[1],95%
same,Inhibition,[2],51%
same,Inhibition,[3],19%
Cc1onc(-c2ccc(Cl)cc2)c1-c1ccnn1S(=O)(=O)c1ccc(Cl)cc1,Inhibition,[1],100%
same,Inhibition,[2],99%
same,Inhibition,[3],0%
CN(Cc1ccccc1)C1CCN(c2cc(NC(=O)c3cccc(F)c3)ccn2)CC1.O=C(O)C(F)(F)F,Inhibition,[1],93%
same,Inhibition,[2],3%
same,Inhibition,[3],2%
